{"source": "PubChem BioAssay AID1508600", "about": "(Functional Genomics Laboratory (NCATS/FGL), 2020)", "note": "The campaign covered roughly 53,000 sequences. About 3,700 (7%) were called active. This excerpt belongs to a sample that is enriched for actives. A number with no mark means an inactive call.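 Rule for the calls: active = gene knockdowns whose robust z-score for IL-1 alpha signal is at least 2 or at most -2, so actives lie on both sides; inactive = the rest.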", "data": [{"test": "Components of the Cytosolic LPS Sensing Pathway: Gene Identification via Genome-wide siRNA Screen;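 note: robust z of the log signal after scaling to non-targeting control siRNA wells of the plate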", "conditions": "RAW264.7 macrophages, IL-1a HTRF, actives lie on both sides, screened at 100 nM (by protocol), cells primed 5 h with Pam3CSK4 first", "method_in_brief": "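IL-1a HTRF of supernatants after 24 hour LipidA transfection of Pam3CSK4-primed (5 hours) RAW264.7 cells, 48h post-siRNA transfection (100 nM). Scores: percent of plate negative-control median, then log-based robust z-score.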", "values": [{"sequence": "GCAUAAGCCACACCCUCUGTT against Cops7a", "z-score": 1.03}, {"sequence": "GGUCCAAGUAAUGAACUCATT against Olfr155", "z-score": -1.19}, {"sequence": "CGGACUUGAGAGCAGAACCTT against Oit1", "z-score": "2.02 (active)"}, {"sequence": "GGACUCCUAAUGAAUAAUCTT against Wee2", "z-score": "2.06 (active)"}, {"sequence": "GCUUCCAAUUACUUAUCCATT against Phc3", "z-score": -0.0705}, {"sequence": "GCCUUGGUCCUUAAAUAUATT against Slc7a2", "z-score": -0.414}, {"sequence": "GGAACAUCUACAUUGUGGCTT against Tspan14", "z-score": 0.402}, {"sequence": "GGACAAAGUAUUUGUGACCTT against Cd3d", "z-score": 0.00913}, {"sequence": "GGACGAUGGUUCCUGAAAATT against Snap91", "z-score": -1.39}, {"sequence": "GGACACUAUCCGUGCAUCUTT against Tsg101", "z-score": -1.13}, {"sequence": "CGGAUUAGAAGAGCCAAACTT against Cd59b", "z-score": 0.352}, {"sequence": "GGUAAUAAGUCCCAUUUUCTT against Prpmp5", "z-score": 0.817}, {"sequence": "GGACUAUUUCCUUUGUGGGTT against Olfr31", "z-score": -1.59}, {"sequence": "GGCUUCCAUUACCAUGAUGTT against Olfr381", "z-score": -0.318}, {"sequence": "CUCCUUGUCUACCUGAAUATT against Vmn1r213", "z-score": -1.44}, {"sequence": "CCACACACUGAUCAACGUGTT against Unc93b1", "z-score": 0.336}, {"sequence": "CCUCGUAGGGCCUAUGGUATT against Cyth4", "z-score": "-2.17 (active)"}, {"sequence": "GGCAGUGAGAGUCACAAGATT against Cdipt", "z-score": -1.74}, {"sequence": "GGAAAGUGAAAGUUAGUUUTT against Cbx6", "z-score": 0.244}, {"sequence": "GGUAGUGGACAGUUUUGACTT against Mrpl55", "z-score": 0.675}, {"sequence": "GCCACUUUAGUAUGGAAUGTT against Nxt1", "z-score": 0.822}, {"sequence": "GGAGGCUGCAAUAGAGGAGTT against Defa20", "z-score": 1.23}, {"sequence": "CCUCAUUUCAACCAUUCACTT against Lyzl6", "z-score": "-2.36 (active)"}, {"sequence": "GGGUGAUUUCUAUUCACUATT against Pam", "z-score": -0.633}, {"sequence": "GCUCUAUGGAGACCUAAAGTT against Sdha", "z-score": -0.378}, {"sequence": "CCAGUGCGUCACUCAGUAATT against Ssmem1", "z-score": -1.11}, {"sequence": "GGAAAUAUAUGUCAUGUCATT against Nars", "z-score": "2.37 (active)"}, {"sequence": "CCGAAAUUUUGAGUACUGUTT against Vmn1r67", "z-score": 0.285}, {"sequence": "GGAGUACGUGAUUGCUCUGTT against Rcvrn", "z-score": "-2.45 (active)"}, {"sequence": "GGUUUGAAUGAAUUCAAGGTT against 6030452D12Rik", "z-score": 0.785}, {"sequence": "GGGCCACAGCUUAAUACUGTT against Ptov1", "z-score": "3.28 (active)"}, {"sequence": "GGAAACGAUGACAUUUCAATT against Pnrc2", "z-score": 0.0147}, {"sequence": "GCCUGGAUACAAUUACCCUTT against Tc2n", "z-score": -0.893}, {"sequence": "GGCAAAAUCUCAUCAGUCCTT against Iqcc", "z-score": -0.131}, {"sequence": "GCCUAGCUGAAAACGUGUCTT against Cog4", "z-score": "5.04 (active)"}, {"sequence": "GGUAUAAGUUGGCAAGAUCTT against Cry2", "z-score": 0.849}, {"sequence": "GGACUUACUUCCCAUUUCGTT against Gdpd3", "z-score": 0.297}, {"sequence": "GGAUCUAUUCUCUCUGAUGTT against Prune2", "z-score": 1.03}, {"sequence": "CGUCAAAGGAGACAGCUUUTT against Rbm15b", "z-score": 1.56}, {"sequence": "GGGAACCUUACUGUGUUAUTT against Gpr85", "z-score": 0.477}, {"sequence": "CCCAGCAACUACUGGAAACTT against Tas2r139", "z-score": -0.293}, {"sequence": "GGGAUAUGUGACUAUGUUATT against Slc5a7", "z-score": -0.138}, {"sequence": "GGCCCUGACAGAGGAAAAATT against Impa2", "z-score": -1.16}, {"sequence": "GGAGUUUGACUCAAUAUCATT against Napb", "z-score": 1.24}, {"sequence": "GGAAAAAACCACGAUUGAGTT against Pecam1", "z-score": -0.434}, {"sequence": "CCUCAACACUCAGCUCAAUTT against Ifna14", "z-score": "-2.67 (active)"}, {"sequence": "CCUUUAAAGGGCAUAUUCATT against Clip1", "z-score": 1.46}, {"sequence": "GGAAAUCGUGCGUGGCUACTT against Phpt1", "z-score": 1.57}, {"sequence": "GGAGGAGAUGAUGAAUUUUTT against Etf1", "z-score": 0.965}, {"sequence": "GGACCAAUUGGAUCCUUUUTT against Olfr1340", "z-score": -1.6}, {"sequence": "CCACCUACGUCAACACUAATT against Kcnh6", "z-score": -1.8}, {"sequence": "GCGAUUCGUCUUCGAGUUCTT against Fam161a", "z-score": 0.483}, {"sequence": "CGUCCCUAGUAUAAAAAGATT against Cxxc5", "z-score": -0.273}, {"sequence": "GGUUUUCACCAUAUGCAGCTT against Zfp353-ps", "z-score": 0.267}, {"sequence": "CCAGAUGCAGUCACAAGUCTT against Klf4", "z-score": 0.843}, {"sequence": "GGUGUACCCUGAAUUUGAATT against Wdr62", "z-score": -1.67}, {"sequence": "CCUAAGGAAGAUAAACCGGTT against Sh2d7", "z-score": "-2.43 (active)"}, {"sequence": "GCGAGUCUAUGUGUUCCCUTT against Cox4i2", "z-score": 0.187}, {"sequence": "GGGAAAAGUGACUAGGCUUTT against Ngb", "z-score": -0.331}, {"sequence": "GGAAAUGCCACCAAAGAACTT against Slc38a11", "z-score": -0.168}, {"sequence": "CCGACCAGAAGCUUUAAAGTT against Msrb1", "z-score": 1.05}, {"sequence": "GGAGCUCUUUUUGAACACUTT against Sgcg", "z-score": 0.946}, {"sequence": "GGAGCUGAAUGUCUGUAGCTT against Mzt2", "z-score": -1.31}, {"sequence": "CCAAAUGCUUAUCUCUACATT against Dock6", "z-score": 0.00388}, {"sequence": "GGGAGAGUAAUGUGGACAUTT against Slc37a2", "z-score": "3.86 (active)"}, {"sequence": "GCAGUUAUCCGUAUUUAAATT against Ctnnbl1", "z-score": 1.18}, {"sequence": "GGCAGUGGAGUUAACAACATT against Dsg1b", "z-score": -0.12}, {"sequence": "CCUGGUGUUCGUGUACCUGTT against Cdk5r2", "z-score": "3.1 (active)"}, {"sequence": "CGUAGUCGAUUCAGGAGAGTT against Gm10439", "z-score": -0.356}, {"sequence": "GGUUCACAGAUGAUACCUUTT against Rab18", "z-score": "4.59 (active)"}, {"sequence": "GGCUUGAACACAAGAAAGCTT against Golim4", "z-score": -0.778}, {"sequence": "GGAGAUAAUAAUGAAGUCGTT against Sec11c", "z-score": 0.353}, {"sequence": "GGGAGAUGCAACCUCUCUUTT against Dennd5b", "z-score": "2.91 (active)"}, {"sequence": "GCUGACAAAACUGCUAAACTT against Ctnnb1", "z-score": 0.948}, {"sequence": "GCAAAACUUGGAACGAUUUTT against Ddx1", "z-score": 0.153}, {"sequence": "GGAGAUGAAGAAGAUAUUGTT against Smoc2", "z-score": -0.764}, {"sequence": "GACAUAUUUGGGUUUCUAATT against Vmn1r15", "z-score": -0.645}, {"sequence": "GCUGAAGGGACUCUAACCATT against Ihh", "z-score": 0.715}, {"sequence": "GCCUCAAUAAAUUGUCAGCTT against Slc25a17", "z-score": -0.0131}, {"sequence": "GGAGAAAGUCAAGAUCAAATT against Gpr4", "z-score": "2.12 (active)"}, {"sequence": "CCUGGGAGCCUAUUAUUCUTT against Ndufb10", "z-score": -0.032}, {"sequence": "GGCCAUUUACUUGAAGAACTT against Lpin3", "z-score": -0.0508}, {"sequence": "GGAAGUUUGUUUGCUGUUATT against Slx4ip", "z-score": 1.08}, {"sequence": "CCUGACAGACCGACAAGUGTT against Hoxc11", "z-score": "-2 (active)"}, {"sequence": "CCACCCUCUUCAUAACAGUTT against Med27", "z-score": -0.82}, {"sequence": "GGGUCCUAAGGGAUUUAUUTT against Klf16", "z-score": -0.49}, {"sequence": "GGUGCUACAAGUGUACUGATT against Zswim2", "z-score": "-2.14 (active)"}, {"sequence": "GGAAAGAAACAGAAGCACATT against Il21", "z-score": -0.511}, {"sequence": "CGAGAUGUUUAUUCAACAUTT against Tcf23", "z-score": -0.431}, {"sequence": "GGAGAAGGAUUAUACCAGUTT against Rfesd", "z-score": "2.2 (active)"}, {"sequence": "GCUACACCCUCUGUGAGUUTT against Csrnp2", "z-score": "-2.07 (active)"}, {"sequence": "GGAGAACUAUUCAGAAACUTT against Btbd11", "z-score": -0.0178}, {"sequence": "GCAAGAUGAGAAGGAUUUUTT against Zfp691", "z-score": 0.591}, {"sequence": "GGGAUUUCUGGAGAAAAUGTT against Csta2", "z-score": -0.872}, {"sequence": "CCUAAAAGCAGGCCAAAAUTT against Dhx29", "z-score": -1.26}, {"sequence": "GGAUAAUAGGAACAAUCUGTT against Sval1", "z-score": 0.207}, {"sequence": "GGAAAACUACCUCUUUUGATT against Cbll1", "z-score": 1.4}, {"sequence": "CGGACAAGAUAAAGUGUGUTT against Lypd9", "z-score": -1.07}, {"sequence": "GGAGAAAGGUGCUUCCGAUTT against Mrpl19", "z-score": 0.47}, {"sequence": "GGCUGAGGAGUGGUACUUUTT against Src", "z-score": -1.13}, {"sequence": "GCUUGACCCUACACUACAGTT against Olfr1121", "z-score": "2.47 (active)"}, {"sequence": "GCUGUCUAGUACAUCUGACTT against Cry2", "z-score": -0.32}, {"sequence": "GCCUGAGGAUCUAUAGAUATT against Prss29", "z-score": -1.36}, {"sequence": "GGAUCUGUAUUGUAAACAATT against Pcmtd2", "z-score": 0.463}, {"sequence": "CCUCAAACUCGGUUUGAUUTT against Acp6", "z-score": -0.773}, {"sequence": "UGCUCUUGGGUUCUUAAAUTT against Olfr1466", "z-score": -0.559}, {"sequence": "CCACCAAGGAGACAUAGAUTT against Nans", "z-score": "2.85 (active)"}]}]}
